TDP1 cell CPT = DT40-hTDP1 cell growth loss with CPT. chicken DT40 Tdp1-/-;hTDP1 cells + 20 nM CPT, ATP luminescence, 48 h. Potency, µM (doses to about 46.2 µM), usual class: inhibitors. 12% of 420,000 active. AID 686979; note: nearly all actives have a fitted effect of over 55% in size
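Chicken DT40 Tdp1-/- cells stably complemented with human TDP1 were seeded at 400 cells/well in medium containing 20 nM camptothecin, exposed to pin-transferred compounds, and grown at 37 °C for at least 48 hr. Viability was read as ATP luminescence.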
ELG1 repair inh = ELG1-dependent DNA repair inhibition; HEK293T ELG1-luciferase reporter, luminescence, 16 h; DNA damage induced by 5-fluorouridine; Potency, µM (titrated, usually from 46.1 µM), hits mostly inhibitors; 2.3% of 330,000 active; AID 504467; note: nearly all actives have a fitted effect of over 55% in size
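In this reporter screen, reduction of luminescence relative to DMSO vehicle indicated activity. Compounds and 5-fluorouridine were added together to 2,000 cells per well, incubated for 16 hr at 37 °C, then developed with ONE-Glo.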
TDP1 cell noCPT = qHTS for Inhibitors of human tyrosyl-DNA phosphodiesterase 1 (TDP1): qHTS in cells in absence of CPT. DT40 Tdp1-/- hTDP1 cells, no CPT, ATP luminescence, 48 h. Potency, µM (series often up to 46.2 µM), hits mostly inhibitors. 15% of 420,000 active. AID 686978, 2013; note: nearly all actives have a fitted effect of over 55% in size
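Growth kinetics read by CellTiter-Glo luminescence after ≥48 hr at 37 °C. Cells: DT40 Tdp1-/- stably carrying human TDP1, 400 per well, compound exposure in the absence of CPT (DMSO vehicle).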
VP16 counter = inhibits Gal4-VP16 luciferase reporter, ROR gamma counter-screen; Drosophila S2 Gal4-VP16 UAS-luciferase, luminescence, 20 h; Potency, µM (highest dose often 53.6 µM), hits mostly inhibitors; 3.5% of 310,000 active; AID 2546;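 note: Gal4-VP16 expression switched on by copper sulfate through the metallothionein promoter; nearly all actives have a fitted effect of over 50% in size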
IL1B secr inh = blocks inflammasome-driven IL-1 beta release; THP-1 LPS/ATP IL-1B secretion, AlphaLISA, 16 h; stronger effect = lower value; activity change, % at 57.5 µM; 4.7% of 360,000 active; AID 743279; in the data active = activity change below about -50%; inconclusive = mostly about -30% to -49%
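THP-1 cells pretreated 1 hr with compounds (up to 57.5 uM final), then stimulated with LPS (250 ng/mL final) plus ATP (1.25 mM final); secreted IL-1B measured by AlphaLISA after 16 hr, decreased signal indicating inhibition.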
RORg inh = inhibitors of mouse ROR gamma transcriptional activity. Drosophila S2 Gal4-RORgamma UAS-luciferase reporter, 20 h. Potency, µM (doses to about 53.6 µM), usual class: inhibitors. 5.4% of 310,000 active. AID 2551; note: nearly all actives have a fitted effect of over 60% in size
Target sequence (P51450 whole entry, looked up, the tested form may be a part): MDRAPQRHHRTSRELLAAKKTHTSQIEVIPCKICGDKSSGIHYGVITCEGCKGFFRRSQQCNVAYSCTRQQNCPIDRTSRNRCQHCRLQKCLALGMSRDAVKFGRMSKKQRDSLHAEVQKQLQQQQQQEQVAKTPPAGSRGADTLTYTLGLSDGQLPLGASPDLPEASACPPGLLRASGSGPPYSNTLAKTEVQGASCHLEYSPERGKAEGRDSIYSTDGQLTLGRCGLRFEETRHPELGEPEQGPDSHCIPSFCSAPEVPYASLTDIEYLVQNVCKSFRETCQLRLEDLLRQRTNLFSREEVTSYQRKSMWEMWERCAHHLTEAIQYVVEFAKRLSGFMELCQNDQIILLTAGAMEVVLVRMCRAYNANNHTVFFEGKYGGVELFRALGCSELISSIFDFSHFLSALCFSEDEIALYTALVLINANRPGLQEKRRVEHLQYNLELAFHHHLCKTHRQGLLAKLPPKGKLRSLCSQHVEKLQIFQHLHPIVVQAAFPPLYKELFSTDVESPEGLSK
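ROR gamma transcriptional activity was tracked as Gal4-UAS luciferase output in stably transfected Drosophila Schneider cells, with compound added 1 hr before 700 uM copper sulfate induction and a 20 hr ambient-temperature incubation.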
Numbers stand for hits; . = inactive; ? = inconclusive; / = not tested or not shown; ! = not active in a repeat; [ ] = another dose, or the depositor's remark. In the library only some 21% were active in any assay of this set; here they are far more common. Unless noted, calls come from the whole dose curve; as a rule, active = well fitted curve in the direction sought with a large enough effect; inconclusive = small, poorly fitted or top-dose-only effect, or another doubt; inactive = no such curve, though single readings can be large; an effect the other way counts as inactive or inconclusive.

SMILES	TDP1 cell CPT	ELG1 repair inh	TDP1 cell noCPT	VP16 counter	IL1B secr inh	RORg inh
CC1CCc2c(sc3nc(-c4cc5cc(Br)ccc5oc4=O)[nH]c(=O)c23)C1 (stereo unspecified)	.	/	.	/	/	/
CC(NC(=O)Cc1cccs1)C(c1cccs1)N1CCN(c2ccccc2F)CC1 (stereo unspecified)	18µM	.	?	.	.	.
CCOC(=O)c1c(C)[nH]c(C(=O)Cn2c(=O)c3c(ncn3CC)n(Cc3ccccc3)c2=O)c1C	26µM	21µM	?	.	.	.
CCOC(=O)Cc1csc(SCc2nc3ccccc3c(=O)[nH]2)n1	?	.	.	.	.	.
O=C(CSc1nc(=O)n(Cc2ccncc2)c2c1CCC2)Nc1ccccc1	.	/	.	/	/	/
CC1(C(=O)NS(=O)(=O)c2cccc(C#N)c2)CCN1C(=O)C1(c2ccc(Cl)cc2)CCC1 (stereo unspecified)	.	/	.	/	.	/
COc1cccc(NC(=O)CN(C)C(=O)CNC(=O)c2ccc3ccccc3c2)c1	.	?	.	/	-99.8	/
Cc1ccccc1C(=O)NC(=S)NCCc1ccccc1	?	.	?	?	.	7.94µM
O=C(NC1CCCC1)C1C(c2ccccc2)=Nc2ccccc2N1C(=O)c1cc(Cl)cc(Cl)c1 (stereo unspecified)	18µM	/	29µM	/	.	/
CCOC(=O)c1c(NC(=O)COC(=O)c2ccccn2)sc2c1CCC2	.	.	.	.	.	.
COc1cc(CNC(=O)c2cnc3c(-c4cccc(C)c4)c(C)nn3c2C)cc(OC)c1OC	12µM	/	16µM	/	/	/
CCc1ccc(S(=O)(=O)c2cnc3ccc(OC)cc3c2N2CCCC(C)C2)cc1 (stereo unspecified)	16µM	/	?	/	/	/
COc1cccc(-c2cc3nc(NCc4ccc(C)cc4C)n(C)c(=O)c3s2)c1	?	/	?	/	.	/
CCOc1ccccc1NC(=O)COC(=O)C1COc2ccccc2O1 (stereo unspecified)	.	/	.	/	.	/
CC(C)(C)Nc1nc(-c2ccc3c(c2)CCN3C(=O)C2CC2)cs1	?	?	?	.	.	.
O=S(=O)(NCCc1csc(-c2cccnc2)n1)c1ccc(Cl)s1	12µM	?	23µM	.	.	.
c1cc(-c2cc3nc(NC4CCCCC4)ccn3n2)ccc1OCCN1CCOCC1	3.3µM	/	3.3µM	/	-76	/
Cc1ccc(NC(=O)CCNC(=O)c2ccccc2)cc1F	.	.	.	.	.	.
CC(C)(C)c1ccc2c(c1)OC(C(=O)N/N=C\c1ccccn1)CO2 (stereo unspecified)	?	.	?	18µM	?	?
COc1ccc(NC(=O)CC2C(=O)N(c3ccc(Cl)cc3)C(=S)N2NC(=O)c2cccc(F)c2)cc1 (stereo unspecified)	.	.	.	18µM	.	10µM
C#CCOCCOCCOCCNc1nc(N2CCN(C(=O)CCCCCCCCCCNC(=O)[C@H](CCCCN)n3cc(CCO)nn3)CC2)nc(N2CCN(C(=O)CCCCCCCCCCNC(=O)[C@H](CCCCN)n3cc(C[C@@H](C)CC)nn3)CC2)n1	?	?	?	/	.	/
CCC(=O)NC(=S)Nc1ccc(NC(=O)COc2ccccc2)cc1	.	.	?	?	.	.
Cc1ccccc1N(C(=O)Cn1nnc(-c2cccs2)n1)C(C(=O)NCCC(C)C)c1ccco1 (stereo unspecified)	?	.	?	.	-50.9	.
COc1ccc(C(C(=O)NC2CCCC2)N(Cc2cccnc2)C(=O)c2snc(C(N)=O)c2N)cc1 (stereo unspecified)	.	.	.	.	.	.
CCOc1ccc(-c2cc(C(=O)NCc3ccc(C)cc3)c3ccccc3n2)cc1	.	/	.	/	/	/
SMILES	TDP1 cell CPT	ELG1 repair inh	TDP1 cell noCPT	VP16 counter	IL1B secr inh	RORg inh
COc1ccc2[nH]c(=O)c(CNc3cc(C)ccc3C)cc2c1	15µM	.	15µM	.	.	.
N#CC1(c2ccc(NC(=O)c3ccccc3F)cc2)CCCC1	?	?	?	?	-69	.
COc1ccc(NC(=O)C2CCN(C3=NS(=O)(=O)C(c4ccc(C)c(C)c4)=C3C)CC2)cc1OC	.	/	.	/	/	/
O=C(CSc1nnc(-c2ccco2)n1-c1ccccc1)N1CCN(C(=O)c2ccco2)CC1	?	.	23µM	.	?	.
Cc1ccc(CN(c2ccc(C(=O)Nc3ccc4c(c3)OCO4)cc2)S(C)(=O)=O)cc1	.	.	.	.	.	.
CN1CCN(C(=O)C[C@@H]2C=C[C@H](NS(=O)(=O)c3cccc(F)c3)[C@@H](CO)O2)CC1	.	/	.	/	.	/
COC(=O)C1CCN(C(=O)Nc2ccccc2)CC1	.	.	.	.[10 µM]	-105	.
CCN(CC)C(=O)CSC1=C(C#N)C(c2ccco2)C(C(=O)OCCOC)=C(C)N1 (stereo unspecified)	20.6µM!	?	?	?	.	.
O=C(NCc1ccc(F)cc1F)[C@@H]1CCCN1C(=O)[C@@H]1CCCN1	.	/	.	/	.	/
Cc1noc(C)c1COC(=O)c1ccc(N(C)C)cc1	.	?	.	.	.	.
Cc1ccc(NC(=O)CSc2nccn2Cc2ccccc2)cc1C	?	?	21µM	.	.	.
CCOC(=O)c1cc(-c2ccc(OC)cc2)n[nH]1	.	?	.	.	.	.
Cc1cccc(C)c1[N+](=O)[O-]	/	/	/	.	/	.
Cc1ccc2c(=O)cc(C(=O)Nc3ccc(S(=O)(=O)N(C)Cc4ccccc4)cc3)oc2c1C	4.1µM	/	3.3µM	/	/	/
CCCN(CCC)CCCNc1ccc(C(=O)Nc2cccc(OC)c2)cc1[N+](=O)[O-]	?	?	?	.	-81	.
COc1ccccc1NC(=O)COC(=O)c1c(NC(C)=O)sc(C)c1C	?	/	16µM	/	.	/
O=C(COC(=O)c1cc(S(=O)(=O)N2CCOCC2)c(Cl)cc1Cl)NC1CC1	.	?	.	/	-97	/
Cc1ccc(C(=O)COC(=O)CCC(=O)Nc2ccc(Oc3ccccc3)cc2)cc1C	.	/	.	/	/	/
CN(Cc1ccccc1)Cc1cc(=O)oc2ccc3ccccc3c12	?	/	18µM	/	.	/
O=C(NNC(=O)C12CC3CC(CC(C3)C1)C2)c1ccccc1O	8.2µM	.	8.2µM	/	.	/
Cc1cc(C(=O)NCc2cccc(Br)c2)c2c(C)nn(-c3ccccc3)c2n1	.	/	.	/	/	/
Cc1ccc(NC(=O)CSc2nc(=O)n(CCCN3CCOCC3)c3c2CCCC3)c(C)c1	.	.	.	/	.	/
COc1cc2c(cc1Cl)/C(=C\CCN(C)C)c1ccccc1S2	18µM	.	?	.	-103	.
COc1ccc(OC)c(NC(=O)c2cc(-c3ccc(F)cc3OC(C)C)n[nH]2)c1	16µM	/	21µM	/	.	/
Cn1c(SCC(=O)N2CCN(c3ccccc3)CC2)nnc1-c1ccco1	.	.	.	.	.	.
SMILES	TDP1 cell CPT	ELG1 repair inh	TDP1 cell noCPT	VP16 counter	IL1B secr inh	RORg inh
Cc1nc(-c2ccc(NS(=O)(=O)c3ccccc3)cc2)cs1	.	.	.	.	?	.
COc1cccc(-c2cc3nc(C)c(C)c(N4CCN(C(=O)c5ccoc5)CC4)n3n2)c1	13µM	/	8.2µM	/	.	/
Cc1cc(=O)n(Cc2cccc(Br)c2)c2c1c(C)nn2-c1ccccc1	.	/	.	/	/	/
C=C(C)COc1ccc(-c2ncnc(C(F)(F)F)c2-c2ccccc2)c(O)c1	.	.	?	.	.	.
CCCc1cc(=O)oc2cc(OCc3cc(OC)c(OC)c(OC)c3)c(Cl)cc12	?	.	?	.	.	.
CC[N+](CC)(CC)c1ccc(/C=C/c2ccc3ccccc3n2)cc1	0.089µM	/	0.071µM	/	/	/
